Several values for one entry are separate records, joined by “and”; a condition that tells them apart may be missing. Equal values may be shown once. Results filed as inconclusive are left out. Unmarked numbers belong to inactive results. Activity calls are given as the source filed them. Calls follow the shape of the dose curve; as a rule, active = well fitted inhibition curve with a large enough effect; inconclusive = small, poorly fitted or top-dose-only effect; inactive = flat fitted curve, though single readings scatter.
target: Voltage-gated inwardly rectifying potassium channel KCNH2 (Homo sapiens) (UniProt Q12809); assay: qHTS Assay for Small Molecule Inhibitors of the Human hERG Channel Activity (AID 588834); conditions: U2OS BacMam hERG, FluxOR thallium flux fluorescence; series mostly up to 46.1 µM; activity change, negative = inhibition: at the top concentration;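 also: lower thallium flux fluorescence means stronger hERG block; nearly all actives have a fitted effect of over 50% in size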; as to activity change, negative = inhibition: top concentration of the series differs between compounds; % is scaled to controls: 0 for no effect and ±100 for the full control effect
Summary of the method: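 Thallium serves as surrogate for K+ influx through BacMam-delivered hERG in U2OS cells. Compounds are added for about 10 minutes after dye loading; stimulation buffer then starts flux, monitored kinetically on FDSS.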
Potency is read from the fitted curve at half-maximal effect.

Sequence of Voltage-gated inwardly rectifying potassium channel KCNH2 (Homo sapiens) (Q12809 whole entry, looked up): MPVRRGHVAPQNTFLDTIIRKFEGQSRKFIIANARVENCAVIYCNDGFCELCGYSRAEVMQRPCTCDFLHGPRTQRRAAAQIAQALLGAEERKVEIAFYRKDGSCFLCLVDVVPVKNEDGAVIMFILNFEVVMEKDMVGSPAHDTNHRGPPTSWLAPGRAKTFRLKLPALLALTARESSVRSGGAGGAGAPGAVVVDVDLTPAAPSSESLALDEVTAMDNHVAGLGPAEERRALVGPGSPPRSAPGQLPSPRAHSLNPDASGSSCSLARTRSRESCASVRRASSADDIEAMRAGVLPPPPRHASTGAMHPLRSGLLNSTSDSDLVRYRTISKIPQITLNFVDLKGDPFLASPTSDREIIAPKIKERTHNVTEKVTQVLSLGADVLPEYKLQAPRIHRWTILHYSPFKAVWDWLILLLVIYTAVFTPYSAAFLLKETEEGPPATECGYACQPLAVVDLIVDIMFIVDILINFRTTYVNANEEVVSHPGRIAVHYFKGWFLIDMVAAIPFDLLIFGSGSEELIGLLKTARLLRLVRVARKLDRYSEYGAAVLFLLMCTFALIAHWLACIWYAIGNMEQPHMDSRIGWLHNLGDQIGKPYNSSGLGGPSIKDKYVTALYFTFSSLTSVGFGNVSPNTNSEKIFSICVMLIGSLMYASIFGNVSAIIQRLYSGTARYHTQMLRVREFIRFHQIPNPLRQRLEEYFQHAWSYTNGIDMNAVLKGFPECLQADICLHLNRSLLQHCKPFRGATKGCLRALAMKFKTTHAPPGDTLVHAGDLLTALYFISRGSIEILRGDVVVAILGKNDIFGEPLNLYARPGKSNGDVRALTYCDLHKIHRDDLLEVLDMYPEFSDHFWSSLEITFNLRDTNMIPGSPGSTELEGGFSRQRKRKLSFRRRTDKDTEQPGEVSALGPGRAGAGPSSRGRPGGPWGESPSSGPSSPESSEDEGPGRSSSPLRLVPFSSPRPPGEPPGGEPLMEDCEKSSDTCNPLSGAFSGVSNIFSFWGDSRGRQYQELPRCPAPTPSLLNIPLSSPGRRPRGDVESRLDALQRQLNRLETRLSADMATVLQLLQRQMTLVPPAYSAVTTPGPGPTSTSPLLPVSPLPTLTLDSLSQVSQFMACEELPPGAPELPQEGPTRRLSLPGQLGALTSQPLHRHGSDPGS

Point of comparison: `CC(C)[N+](C)(CCC(C(N)=O)(c1ccccc1)c1ccccc1)C(C)C`, “activity change, negative = inhibition” value -18.8% [at 20.6 µM]. Against it:
- COc1ccc(CN2CCNCC2)c(OC)c1OC — lower, -23.2% [at 20.6 µM]

Point of comparison: `CC(C)NCC(O)c1ccc(N)c(C#N)c1` (stereo not given), “activity change, negative = inhibition” value 4.3%. Against it:
- CN1C[C@@H](NS(=O)(=O)N(C)C)C[C@@H]2c3cccc4c3c(cn4C)C[C@H]21 — lower, 1.98%
- NC(=O)OCCCc1ccccc1 — lower, 3.67%
- CC(C)(C)OC(=O)c1ncn2c1[C@@H]1CCCN1C(=O)c1c(Br)cccc1-2 — higher, 19.4%
- C[C@]12C=CC(=O)C=C1CC[C@@H]1[C@@H]2CC[C@@]2(C)[C@H]1CC[C@]2(C)O — higher, 5.74%
- C#C[C@]1(O)CC[C@H]2[C@@H]3CCC4=CC(=O)CCC4=C3C=C[C@@]21CC — higher, 7.17%
- Nc1ccc(N)cc1 — higher, 8.02%
- CC[C@]1(O)CC[C@H]2[C@@H]3CCC4=CCCC[C@@H]4[C@H]3CC[C@@]21C — higher, 9.85%
- CCC1(CC)C(=O)NC(=O)NC1=O — lower, -0.814%

In the case of `CCCCCCCCCCCC[N+](C)(C)CCOc1ccccc1`, the Potency is reported as 2.82 µM (active) and 5.01 µM (active).

target: Luciferin 4-monooxygenase (Photinus pyralis) (UniProt P08659); assay: Biochemical firefly luciferase enzyme assay for NPC (AID 624030); also: nearly all actives have a fitted effect of over 70% in size;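 as to activity change, negative = inhibition: purified P. pyralis luciferase at 10 nM with luciferin and ATP substrate; 0% = DMSO and -100% = full luciferase inhibition by PTC124 control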; conditions: purified P. pyralis luciferase, luminescence, 5 min; series mostly up to 58.6 µM; activity change, negative = inhibition: at the top concentration
Summary of the method: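 Counter-screen for direct inhibition of the luciferase enzyme by approved-drug library compounds, run at 10 nM enzyme in 50 mM Tris acetate (final). Luminescence was read within 5 min of enzyme-buffer addition and normalized to PTC124 versus DMSO (0%).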

Sequence of Luciferin 4-monooxygenase (Photinus pyralis) (P08659 whole entry, looked up): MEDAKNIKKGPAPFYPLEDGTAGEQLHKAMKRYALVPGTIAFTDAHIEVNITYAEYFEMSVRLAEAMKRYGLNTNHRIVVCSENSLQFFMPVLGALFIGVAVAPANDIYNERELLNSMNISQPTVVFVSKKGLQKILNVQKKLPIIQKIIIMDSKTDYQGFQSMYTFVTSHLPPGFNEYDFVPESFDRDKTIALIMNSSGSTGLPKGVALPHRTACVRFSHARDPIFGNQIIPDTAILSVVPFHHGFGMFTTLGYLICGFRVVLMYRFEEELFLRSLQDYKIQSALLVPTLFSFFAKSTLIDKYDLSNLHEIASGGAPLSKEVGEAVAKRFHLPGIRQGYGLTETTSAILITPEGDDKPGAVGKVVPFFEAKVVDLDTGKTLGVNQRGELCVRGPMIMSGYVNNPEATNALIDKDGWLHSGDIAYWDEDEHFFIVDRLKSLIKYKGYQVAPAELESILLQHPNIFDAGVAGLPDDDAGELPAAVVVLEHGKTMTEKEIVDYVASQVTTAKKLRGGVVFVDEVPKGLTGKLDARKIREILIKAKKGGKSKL

Point of comparison: `CN1C[C@@H](NS(=O)(=O)N(C)C)C[C@@H]2c3cccc4c3c(cn4C)C[C@H]21`, “activity change, negative = inhibition” value -0.38%. Against it:
- C[C@H]1CNCCc2ccc(Cl)cc21 — higher, 0.0467%
- CCN(CC)Cc1nccn1-c1ccc([N+](=O)[O-])cc1C(=O)c1ccccc1Cl — lower, -6.36%
- O=C(N[C@@H]1N=C(c2ccccc2F)c2cccc3c2N(CC3)C1=O)c1cc2ccccc2[nH]1 — lower, -5.47%
- CN1C(=O)CN=C(c2ccccc2)c2cc(Cl)ccc21 — lower, -1.5%
- CCCCC1C(=O)NC(=O)N(C2CCCCC2)C1=O (stereo not given) — lower, -6.91%
- NC(=O)OCCCc1ccccc1 — lower, -0.487%
- Cc1ccc(O)cc1 — lower, -3.89%
- CCCOC(=O)Cc1ccc(OCC(=O)N(CC)CC)c(OC)c1 — higher, 0.0119%
- CC(C)(C)OC(=O)c1ncn2c1[C@@H]1CCCN1C(=O)c1c(Br)cccc1-2 — higher, 0.525%
- CC(C)NCC(O)c1ccc(N)c(C#N)c1 (stereo not given) — higher, 1.87%
- O=C(O)CCCCCCNC1c2ccccc2CCc2ccccc21 — higher, 1.54%
- COP(=S)(OC)Oc1ccc(S(N)(=O)=O)cc1 — lower, -1.16%
- C[C@]12C=CC(=O)C=C1CC[C@@H]1[C@@H]2CC[C@@]2(C)[C@H]1CC[C@]2(C)O — higher, 0.419%
- CCCCCCCCCCCC[N+](C)(C)CCOc1ccccc1 — higher, 17.3%
- C#C[C@]1(O)CC[C@H]2[C@@H]3CCC4=CC(=O)CCC4=C3C=C[C@@]21CC — lower, -1.35%
- O=C(O)CNC(=O)c1ccccc1I — higher, 34.8%
- CN1CCc2cc(Cl)c(O)cc2[C@H]2c3ccccc3CC[C@@H]21 — higher, 17.7%
- CCOC(=O)NC(C)(C)Cc1ccc(Cl)cc1 — lower, -1.29%
- CC[C@]1(O)CC[C@H]2[C@@H]3CCC4=CCCC[C@@H]4[C@H]3CC[C@@]21C — lower, -18.4%
- CCC1(CC)C(=O)NC(=O)NC1=O — higher, 5.83%

Point of comparison: `COc1ccc(CN2CCNCC2)c(OC)c1OC`, “activity change, negative = inhibition” value 0.876% [at 24.9 µM]. Against it:
- CC(C)[N+](C)(CCC(C(N)=O)(c1ccccc1)c1ccccc1)C(C)C — higher, 18.8% [at 24.9 µM]

Point of comparison: `CNC(C)Cc1ccc2c(c1)OCO2` (stereo not given), “activity change, negative = inhibition” value -0.282% [at 123 µM]. Against it:
- NC1(c2ccccc2)CCCCC1 — higher, 0.522% [at 123 µM]
- CC(Cc1ccc2c(c1)OCO2)NO (stereo not given) — lower, -4.38% [at 123 µM]
- CN(C)CCc1c[nH]c2cccc(O)c12 — lower, -13% [at 123 µM]
- CCc1cc(OC)c(C[C@H](C)N)cc1OC — higher, 2.54% [at 123 µM]
- COc1ccc2[nH]cc(CCN(C(C)C)C(C)C)c2c1 — higher, 0.217% [at 123 µM]
- CC1N=C(N)OC1c1ccccc1 (stereo not given) — lower, -7.02% [at 123 µM]
- CC(=O)OC1(c2ccccc2)CCN(CCc2ccccc2)CC1 — lower, -0.434% [at 123 µM]

In the case of `c1ccc(CCNc2nc(-c3ccccc3)cs2)cc1`, the Potency is reported as 1610 nM (active).
For `Cc1nnc2n1-c1sc(CCC(=O)N3CCOCC3)cc1C(c1ccccc1Cl)=NC2`, the Potency was “inactive”.
